This is part of a sample that, as a whole, favours compounds with a hit. Of some 79,000 tested, about 15% had one in any assay. The source made the active and inactive calls. Rule as the data show it: active = growth inhibition above about 70%; inactive = the rest.
How the values were obtained:
[1] = NCI Yeast Anticancer Drug Screen. Data for the rad52 strain (AID 147);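 also: 0% = growth of vehicle-treated control cultures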; settings: S. cerevisiae rad52 mutant growth inhibition, stronger effect = higher value
In short: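 DNA repair-defective yeast; compound exposure; growth scored against vehicle controls.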

[2] = NCI Yeast Anticancer Drug Screen. Data for the wt1 strain (AID 149);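 also: 0% = growth of vehicle-treated wt1 cultures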; settings: S. cerevisiae wt1 strain (SPY 50644) growth inhibition, stronger effect = higher value
In short: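 Yeast wt1 strain exposed to compounds; growth inhibition measured relative to vehicle-treated controls.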

[3] = NCI Yeast Anticancer Drug Screen. Data for the rad50EPP+ strain (AID 151);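 also: 0% = growth of vehicle-treated control cultures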; settings: S. cerevisiae rad50 mutant strain, stronger effect = higher value
In short: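 rad50EPP+ yeast treated with test compounds. Readout: growth vs vehicle control.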

[4] = NCI Yeast Anticancer Drug Screen. Data for the mgt1 strain (AID 153); settings: S. cerevisiae mgt1 mutant growth inhibition, stronger effect = higher value
In short: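 Growth inhibition relative to vehicle controls was scored for the mgt1 yeast strain after compound exposure.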

[5] = NCI Yeast Anticancer Drug Screen. Data for the rad50 strain (AID 155);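 also: 0% = growth of vehicle-only cultures of the same strain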; settings: S. cerevisiae rad50 strain growth inhibition, stronger effect = higher value
In short: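 Yeast carrying a defined DNA repair defect were exposed to test compounds, and growth was compared with vehicle-treated controls to give percent inhibition.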

[6] = NCI Yeast Anticancer Drug Screen. Data for the mec2-1 strain (AID 157); settings: S. cerevisiae mec2-1 strain, stronger effect = higher value
In short: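 Growth inhibition is read against vehicle-treated controls after compound exposure of the mec2-1 yeast strain, which is defective in DNA damage repair or cell cycle control.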

[7] = NCI Yeast Anticancer Drug Screen. Data for the rad14 strain (AID 159);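 also: 0% = growth of vehicle-treated control cultures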; settings: S. cerevisiae rad14 strain growth inhibition, stronger effect = higher value
In short: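 Yeast cells carrying a defined DNA-repair defect were exposed to compounds, and growth inhibition was calculated relative to vehicle-treated control cultures.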

[8] = NCI Yeast Anticancer Drug Screen. Data for the sgs1 mgt1 strain (AID 161);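 also: 0% = growth of cultures given vehicle only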; settings: S. cerevisiae sgs1 mgt1 strain, stronger effect = higher value
In short: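 Growth of a repair-deficient yeast mutant was monitored after compound treatment and expressed as inhibition relative to vehicle-treated cultures.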

[9] = NCI Yeast Anticancer Drug Screen. Data for the CLN2oe strain (AID 163);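 also: 0% = growth of vehicle-only control cultures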; settings: S. cerevisiae CLN2oe strain, stronger effect = higher value
In short: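 Compound-treated yeast; growth vs vehicle ctrl = % inhibition. Genetically altered strain (cell-cycle control).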

[10] = NCI Yeast Anticancer Drug Screen. Data for the cln2 rad14 strain (AID 165);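 also: 0% = growth equal to vehicle treated cultures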; settings: S. cerevisiae cln2 rad14 strain, stronger effect = higher value
In short: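 Growth inhibition, relative to vehicle-treated controls, is the read-out. The test organism is a yeast strain with defined genetic alterations, cln2 rad14.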

[11] = NCI Yeast Anticancer Drug Screen. Data for the bub3 strain (AID 167); settings: S. cerevisiae bub3 mutant strain, stronger effect = higher value
In short: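 Compounds were applied to a genetically altered yeast strain carrying a cell-cycle control defect. Growth inhibition was scored against vehicle-treated controls.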

[12] = NCI Yeast Anticancer Drug Screen. Data for the wt2 strain (AID 169);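 also: 0% = growth of vehicle-treated yeast cultures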; settings: S. cerevisiae wt2 strain growth inhibition, stronger effect = higher value
In short: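 Compound exposure of yeast; growth compared with vehicle controls; inhibition reported.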

[13] = NCI Yeast Anticancer Drug Screen. Data for the mlh1 strain (AID 171);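 also: 0% = growth of vehicle-treated control cultures of the same strain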; settings: S. cerevisiae mlh1 strain growth inhibition, stronger effect = higher value
In short: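 Compounds are applied to a genetically altered yeast strain, and its growth is compared with that of vehicle-treated cultures to give percent inhibition.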

[14] = NCI Yeast Anticancer Drug Screen. Data for the sgs1 strain (AID 173);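 also: 0% = growth of vehicle-only control cultures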; settings: S. cerevisiae sgs1 mutant, stronger effect = higher value
In short: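 Compounds applied to genetically altered yeast; growth compared with vehicle-treated cultures to give % inhibition.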

[15] = NCI Yeast Anticancer Drug Screen. Data for the mlh1 rad18 strain (AID 175); settings: S. cerevisiae mlh1 rad18 strain growth inhibition, stronger effect = higher value
In short: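 Cells of a genetically altered yeast strain, deficient in DNA damage repair, were treated with compound. Their growth was then compared with that of vehicle-treated cultures to give inhibition.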

[16] = NCI Yeast Anticancer Drug Screen. Data for the rad18 strain (AID 177); settings: S. cerevisiae rad18 mutant growth inhibition, stronger effect = higher value
In short: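 Compounds are applied to a repair-deficient yeast strain, and growth is compared with that of vehicle-treated cultures to give percent inhibition.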

[17] = at 5.0 µM (retest, dose inferred, filed as 0.5)
[18] = at 50.0 µM (retest, dose inferred, filed as 5.0)

Measured: growth inhibition

O=[N+]([O-])c1cc(S(=O)(=O)Nc2ccccc2)ccc1Cl
active: [1]; at 33.0 µM 89% | [1]; at 100.0 µM 98% | [2]; at 33.0 µM 86% | [2]; at 100.0 µM 99% | [4]; at 33.0 µM 93% | [4]; at 100.0 µM 99% | [5]; at 33.0 µM 90% | [5]; [18] 99% | [5]; at 50.0 µM 88.5% | [5]; at 100.0 µM 97% | [6]; at 33.0 µM 91% | [6]; [18] 99% | [6]; at 50.0 µM 90.5% | [6]; at 100.0 µM 99% | [7]; at 33.0 µM 91% | [7]; at 100.0 µM 98% | [8]; [18] 95% | [8]; at 50.0 µM 90.5% | [9]; at 33.0 µM 93% | [9]; at 100.0 µM 98% | [10]; [18] 97% | [10]; at 50.0 µM 89.2% | [11]; at 33.0 µM 91% | [11]; [18] 96% | [11]; at 50.0 µM 86.2% | [11]; at 100.0 µM 99% | [12]; at 33.0 µM 90% | [12]; at 100.0 µM 99% | [13]; at 33.0 µM 89% | [13]; at 100.0 µM 98% | [14]; at 33.0 µM 89% | [14]; at 100.0 µM 98% | [15]; [18] 100% | [15]; at 50.0 µM 86.8% | [16]; at 33.0 µM 94% | [16]; at 100.0 µM 99%
inactive: [1]; at 1.2 µM 2% | [1]; at 3.7 µM 6% | [1]; at 11.0 µM 15% | [2]; at 1.2 µM -20% | [2]; at 3.7 µM -20% | [2]; at 11.0 µM 0% | [3]; at 1.2 µM 14% | [3]; at 3.7 µM 6% | [3]; at 11.0 µM 1% | [3]; at 33.0 µM 20% | [3]; at 100.0 µM 48% | [4]; at 1.2 µM 15% | [4]; at 3.7 µM 3% | [4]; at 11.0 µM 30% | [5]; at 1.2 µM -7% | [5]; at 3.7 µM 3% | [5]; [17] 34% | [5]; at 11.0 µM 19% | [6]; at 1.2 µM -10% | [6]; at 3.7 µM -5% | [6]; [17] 42% | [6]; at 11.0 µM 21% | [7]; at 1.2 µM -4% | [7]; at 3.7 µM -8% | [7]; at 11.0 µM 2% | [8]; [17] -26% | [9]; at 1.2 µM -8% | [9]; at 3.7 µM -1% | [9]; at 11.0 µM 35% | [10]; [17] 33% | [11]; at 1.2 µM 11% | [11]; at 3.7 µM 19% | [11]; [17] -20% | [11]; at 11.0 µM 45% | [12]; at 1.2 µM -26% | [12]; at 3.7 µM -6% | [12]; at 11.0 µM 4% | [13]; at 1.2 µM -34% | [13]; at 3.7 µM -20% | [13]; at 11.0 µM 13% | [14]; at 1.2 µM 4% | [14]; at 3.7 µM -3% | [14]; at 11.0 µM 33% | [15]; [17] 35% | [16]; at 1.2 µM 1% | [16]; at 3.7 µM 9% | [16]; at 11.0 µM 27%

O=C1c2cccc3cc([N+](=O)[O-])cc(c23)C(=O)N1CCN1CCCC1
inactive: [1]; at 1.2 µM 33% | [1]; at 3.7 µM 61% | [1]; at 11.0 µM 63% | [2]; at 1.2 µM 8% | [2]; at 3.7 µM 8% | [2]; at 11.0 µM 0% | [2]; at 33.0 µM 3% | [2]; at 100.0 µM 25% | [3]; at 1.2 µM 13% | [3]; at 3.7 µM 23% | [3]; at 11.0 µM 39% | [4]; at 1.2 µM -6% | [4]; at 3.7 µM 10% | [4]; at 11.0 µM 8% | [4]; at 33.0 µM 7% | [4]; at 100.0 µM 44% | [5]; at 1.2 µM 16% | [5]; at 3.7 µM 48% | [5]; [17] 11% | [5]; at 11.0 µM 62% | [5]; at 50.0 µM 66.7% | [6]; at 1.2 µM 5% | [6]; at 3.7 µM 5% | [6]; [17] 11% | [6]; at 11.0 µM -3% | [6]; at 33.0 µM -4% | [6]; [18] 30% | [6]; at 50.0 µM 28.1% | [6]; at 100.0 µM 38% | [7]; at 1.2 µM 12% | [7]; at 3.7 µM 11% | [7]; at 11.0 µM 14% | [7]; at 33.0 µM 5% | [7]; at 100.0 µM 28% | [8]; [17] 8% | [8]; [18] 12% | [8]; at 50.0 µM -14.2% | [9]; at 1.2 µM 7% | [9]; at 3.7 µM 25% | [9]; at 11.0 µM 25% | [9]; at 33.0 µM 39% | [9]; at 100.0 µM 61% | [10]; [17] 9% | [10]; [18] 36% | [10]; at 50.0 µM -15.8% | [11]; at 1.2 µM 9% | [11]; at 3.7 µM 20% | [11]; [17] 9% | [11]; at 11.0 µM 13% | [11]; at 33.0 µM 17% | [11]; [18] 12% | [11]; at 50.0 µM -11.2% | [11]; at 100.0 µM 35% | [12]; at 1.2 µM -11% | [12]; at 3.7 µM 0% | [12]; at 11.0 µM 12% | [12]; at 33.0 µM 7% | [12]; at 100.0 µM 19% | [13]; at 1.2 µM 0% | [13]; at 3.7 µM 20% | [13]; at 11.0 µM -4% | [13]; at 33.0 µM 18% | [13]; at 100.0 µM 39% | [14]; at 1.2 µM 0% | [14]; at 3.7 µM 0% | [14]; at 11.0 µM 2% | [14]; at 33.0 µM 19% | [14]; at 100.0 µM 50% | [15]; [17] 3% | [15]; [18] 18% | [15]; at 50.0 µM -41.9% | [16]; at 1.2 µM 24% | [16]; at 3.7 µM 23% | [16]; at 11.0 µM 33% | [16]; at 33.0 µM 15%
active: [1]; at 33.0 µM 90% | [1]; at 100.0 µM 94% | [3]; at 33.0 µM 73% | [3]; at 100.0 µM 83% | [5]; at 33.0 µM 88% | [5]; [18] 95% | [5]; at 100.0 µM 91% | [16]; at 100.0 µM 73%
